This is a sample that favours compounds with a hit; in the whole collection about 1.8% have one here.
RGS4 inh – Inhibitors of Regulator of G Protein Signaling (RGS) 4: qHTS | Regulator of G-protein signaling 4 (Homo sapiens), P49798 | Transcreener GDP fluorescence polarization, RGS4-accelerated GTP hydrolysis | Potency, µM (highest dose often 114 µM), hits mostly inhibitors | hit rate 0.039% among 390,000 | AID 504845, 2011; note: nearly all actives have a fitted effect of over 75% in size
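MLSMR compounds (23 nl, pin-transferred) preincubated 10 min at room temperature with a 500nM (2x) first reagent, then RGS4 at 900nM (2x) plus Transcreener GDP mix added; fluorescence polarization (620/688 nm) read before and after 90 min at 30 °C.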
GLP-1R agonist – qHTS of GLP-1 Receptor Agonists. Glucagon-like peptide 1 receptor (Homo sapiens), P43220. HEK293 GLP-1R CRE-luciferase, luminescence, 4-6 h; cells express a hypersensitive GLP-1R form. Potency, µM (series often up to 45.6 µM), usual class: activators. hit rate 0.007% among 380,000. AID 624172, 2012
GLP-1R inv ag – qHTS of GLP-1 Receptor Inverse Agonists (Inhibition Mode) | Glucagon-like peptide 1 receptor (Homo sapiens), P43220 | Potency, µM (top dose mostly 38.3 µM), hits mostly inhibitors | HEK293 GLP-1R CRE-luciferase, luminescence, 24 h; GLP-1R form is constitutively active | hit rate 1.6% among 410,000 | AID 624417, 2012; note: nearly all actives have a fitted effect of over 55% in size
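HEK293 cells stably co-expressing a cAMP-responsive luciferase reporter and constitutively active GLP-1R were seeded, incubated 12 h, then exposed to compounds for 24 h at 37 C. Luminescence was read 12 min after detection reagent; inverse agonists lower signal.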
GCN5L2 inh – qHTS Assay for Inhibitors of GCN5L2 | hit rate 0.21% among 390,000 | AID 504327, 2011 | GCN5L2 HAT assay, ThioGlo1 CoA-SH fluorescence | Histone acetyltransferase KAT2A (Homo sapiens), Q92830 | Potency, µM (titrated, usually from 58.9 µM), actives largely listed as inhibitors
Target sequence (Q92830 whole entry, looked up): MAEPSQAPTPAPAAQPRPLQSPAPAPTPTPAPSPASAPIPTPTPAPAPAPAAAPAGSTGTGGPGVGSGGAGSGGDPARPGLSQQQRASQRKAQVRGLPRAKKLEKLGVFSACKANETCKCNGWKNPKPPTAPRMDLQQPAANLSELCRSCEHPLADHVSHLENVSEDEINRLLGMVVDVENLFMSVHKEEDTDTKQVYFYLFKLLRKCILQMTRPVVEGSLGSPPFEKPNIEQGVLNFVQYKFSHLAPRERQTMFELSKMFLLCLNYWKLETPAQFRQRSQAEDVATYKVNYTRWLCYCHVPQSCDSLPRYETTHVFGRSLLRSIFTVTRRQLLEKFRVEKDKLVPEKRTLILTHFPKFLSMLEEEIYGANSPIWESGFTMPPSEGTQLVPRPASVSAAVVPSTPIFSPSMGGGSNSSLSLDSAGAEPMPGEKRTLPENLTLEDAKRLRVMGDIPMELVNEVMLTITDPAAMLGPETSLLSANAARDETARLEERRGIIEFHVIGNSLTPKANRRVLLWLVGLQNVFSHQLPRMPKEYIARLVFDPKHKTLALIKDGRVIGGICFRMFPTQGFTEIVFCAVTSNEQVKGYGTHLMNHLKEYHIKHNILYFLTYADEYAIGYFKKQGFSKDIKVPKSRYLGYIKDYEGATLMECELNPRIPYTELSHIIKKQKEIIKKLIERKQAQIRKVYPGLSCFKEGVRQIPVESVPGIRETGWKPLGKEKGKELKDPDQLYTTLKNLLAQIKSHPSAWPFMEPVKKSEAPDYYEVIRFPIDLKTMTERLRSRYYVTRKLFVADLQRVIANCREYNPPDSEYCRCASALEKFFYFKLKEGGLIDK
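Preincubate 20nM GCN5L2 with compound 15 min, RT → add 50uM ThioGlo1 + 75uM H3(1-25) + 70uM acetyl-CoA → read fluorescence 0 and 20 min. Primary qHTS; fluorescent artifacts likely.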
GLP1R cytotox – qHTS of GLP-1 Receptor Inverse Agonists: Cytotox Screen. Potency, µM (titrated, usually from 38.3 µM), actives largely listed as inhibitors. hit rate 0.13% among 410,000. AID 624418, 2012. HEK293 cAMP-luciferase reporter cells, luminescence, 24 h;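 note: loss of luciferase light is scored as toxicity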
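To flag toxic compounds, the library was rerun on cells for 24 hr at 37 deg C and 5% CO2. Viability-linked luminescence was captured 12 min after adding luciferase detection reagent.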
PTHR1 agonist – qHTS for PTHR1 Agonists: Primary Screen; hit rate 0.075% among 410,000; Potency, µM (doses to about 115 µM), most hits filed as activators; HEK293 GP2 PTHR1 cells, GloSensor cAMP luminescence, 1 h; Parathyroid hormone/parathyroid hormone-related peptide receptor (Homo sapiens), Q03431; note: nearly all actives have a fitted effect of over 55% in size
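HEK-293-derived GP2 cells expressing PTHR1 and a GloSensor cAMP reporter, 3,000/well, plated overnight, given luciferin plus IBMX (each 0.5 mM as added) for 1 h at 37 °C, then compound for 1 h at 37 °C. Luminescence was read after 15 min at room temperature.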
Hits are given with their value. Calls come from the whole dose curve; as a rule, active = well fitted curve in the direction sought with a large enough effect; inconclusive = small, poorly fitted or top-dose-only effect, or another doubt; inactive = no such curve, though single readings can be large; an effect the other way counts as inactive or inconclusive.

Results for CC(C)(C)NC(=O)CSc1nc2ccccc2n1-c1ccccc1 ?
RGS4 inh: inconclusive; GLP-1R agonist: inactive; GLP-1R inv ag: 10µM; GCN5L2 inh: inactive; GLP1R cytotox: inactive; PTHR1 agonist: inconclusive

How did Cc1ccccc1S(=O)(=O)Cc1ccc(C(=O)N2CCN(c3cccc(C)c3C)CC2)o1 do in these assays?
RGS4 inh: inactive; GLP-1R agonist: inactive; GLP-1R inv ag: 4.5µM; GCN5L2 inh: inactive; GLP1R cytotox: inconclusive; PTHR1 agonist: inactive

How did Cc1ccc(O)c(CNc2nc3ccccc3n2C(C)C)c1 do in these assays?
RGS4 inh: inactive; GLP-1R agonist: inactive; GLP-1R inv ag: inconclusive; GCN5L2 inh: inactive; GLP1R cytotox: inactive; PTHR1 agonist: inactive

Results for Cc1ccc(C)c(S(=O)(=O)NCC(c2ccco2)N2CCc3ccccc3C2)c1 (stereo not given) ?
RGS4 inh: inactive; GLP-1R agonist: inactive; GLP-1R inv ag: 11.2µM; GCN5L2 inh: inactive; GLP1R cytotox: inactive; PTHR1 agonist: inactive

How did COCC1CCN(C(=O)c2cc(COc3ccccc3SC)on2)C1 (stereo not given) do in these assays?
RGS4 inh: inactive; GLP-1R agonist: inactive; GLP-1R inv ag: inactive; GCN5L2 inh: inactive; GLP1R cytotox: inactive; PTHR1 agonist: inactive

What do the screens show for `CCC(=O)c1ccc(OCc2ccc(C(=O)c3ccccc3)cc2)cc1`?
RGS4 inh: inactive; GLP-1R agonist: inactive; GLP-1R inv ag: 10µM; GCN5L2 inh: inactive; GLP1R cytotox: inactive; PTHR1 agonist: inactive

Results for N[C@H](CSSC[C@@H](N)C(=O)O)C(=O)O ?
GCN5L2 inh: inactive

How did Cc1cc2nc3c(=O)[nH]c(=O)nc-3n(C)c2cc1C=O do in these assays?
GCN5L2 inh: 28µM

What do the screens show for `Cc1cc(OCCN2CC(C)OC(C)C2)ccc1[N+](=O)[O-]` (stereo not given)?
RGS4 inh: inactive; GLP-1R agonist: inactive; GLP-1R inv ag: inactive; GCN5L2 inh: inactive; GLP1R cytotox: inactive; PTHR1 agonist: inactive

What do the screens show for `CCOc1ccc(S(=O)(=O)n2cc(-c3ccc(F)cc3)c(N)n2)cc1`?
RGS4 inh: inactive; GLP-1R agonist: inactive; GLP-1R inv ag: inconclusive; GCN5L2 inh: inactive; GLP1R cytotox: inactive; PTHR1 agonist: inactive

How did CCCc1cc(C(=O)Nc2ccc(C(=O)c3ccc(F)cc3)cc2)n(C)n1 do in these assays?
RGS4 inh: inactive; GLP-1R agonist: inactive; GLP-1R inv ag: 8.91µM; GCN5L2 inh: inactive; GLP1R cytotox: inactive; PTHR1 agonist: inactive

What do the screens show for `CN(CC(=O)Nc1ccc(OC(F)(F)F)cc1)C(=O)Cc1c(Cl)cccc1Cl`?
RGS4 inh: inactive; GLP-1R agonist: inactive; GLP-1R inv ag: inconclusive; GCN5L2 inh: inactive; GLP1R cytotox: inactive; PTHR1 agonist: inactive

Results for COc1ccc(Cl)cc1NC(=O)CN1C(=O)C(C)(C)c2cc(S(=O)(=O)N3CCCCC3)ccc21 ?
RGS4 inh: inactive; GLP-1R inv ag: 11µM; GCN5L2 inh: inactive; GLP1R cytotox: inactive; PTHR1 agonist: inactive

What do the screens show for `OCC1(CO)CCCC(CO)(CO)C1O`?
RGS4 inh: inactive; GLP-1R agonist: inactive; GLP-1R inv ag: inactive; GLP1R cytotox: inactive; PTHR1 agonist: inactive

Results for Cc1ccc(S(=O)(=O)NCCc2nnc3ccc(N4CCOCC4)nn23)cc1 ?
GLP-1R agonist: inactive; GLP-1R inv ag: inactive; GLP1R cytotox: inactive; PTHR1 agonist: inactive

Results for Cc1nc2cccnc2n1-c1cccc(C(=O)N2CCN(c3cccc(Cl)c3)CC2)c1 ?
RGS4 inh: inactive; GLP-1R inv ag: inactive; GCN5L2 inh: inactive; GLP1R cytotox: inactive; PTHR1 agonist: inactive

Results for CCCCCCCCN1C(=O)[C@H](CC(=O)NCc2cccs2)C[C@@]2(C(=O)OC)CC(C)(C)CC=C12 ?
GLP-1R inv ag: 8.9µM; GLP1R cytotox: inactive; PTHR1 agonist: inactive

How did COc1cc(/C=N/NC(=O)NC23CC4CC(CC(C4)C2)C3)ccc1OCC(N)=O do in these assays?
RGS4 inh: inactive; GLP-1R agonist: inactive; GLP-1R inv ag: inconclusive; GCN5L2 inh: inactive; GLP1R cytotox: inactive; PTHR1 agonist: inactive

What do the screens show for `CCN(CC1COc2ccccc2O1)C(=S)NCCCN(C)C` (stereo not given)?
RGS4 inh: inactive; GLP-1R agonist: inactive; GLP-1R inv ag: 7.08µM; GCN5L2 inh: inactive; GLP1R cytotox: inactive; PTHR1 agonist: inactive

What do the screens show for `Cc1cc(NC(=O)c2cccn2-c2nnc(N3CCCCC3)s2)ccc1Br`?
RGS4 inh: inactive; GLP-1R inv ag: 10µM; GCN5L2 inh: inactive; GLP1R cytotox: inactive; PTHR1 agonist: inactive

How did Nc1cccc2c(=O)[nH]ccc12 do in these assays?
GCN5L2 inh: inactive

From PubChem
